In PubChem BioAssay (NCATS):
Results filed as inconclusive are left out. Calls of active or inactive are those of the source. Unless noted, the call rests on the fitted dose curve; in most records, active means well fitted curve in the direction sought with a large enough effect; inconclusive means small, poorly fitted or top-dose-only effect, or another doubt; inactive means no such curve, though single readings can be large; an effect the other way counts as inactive or inconclusive.

Legend:
[1] = molecular target: Lysosomal acid glucosylceramidase (Homo sapiens) (UniProt P04062); assay: Glucocerebrosidase-p2 (AID 348; in the data active means potency below about 10 µM; further: potency means the concentration at half of the fitted maximal effect); details: purified GBA, blue fluorogenic substrate, 40 min
How it was run: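 Normal human glucocerebrosidase (0.2 nM) with blue fluorogenic substrate (80 uM final) in citrate/phosphate pH 5.9 with 10mM sodium taurocholate, 0.01% tween-20; 40 min RT, NaOH/glycine stop; fluorescence Ex 365/Em 440; AC50 from a titration from 0.6 nM upwards.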

[2] = AP1 Signaling Pathway (AID 357; active means well fitted curve in either direction with a large enough effect, not every such curve was filed as active;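 further: ME-180 reporter cells stimulated with EGF at its EC50 level; on the % scale 0 is the no-effect control and ±100 the full control effect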); details: ME-180 AP-1-bla reporter, EGF-induced, beta-lactamase ratio, 5 h; at 7.69 µM (top of the series) unless noted
How it was run: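 Read-out was the 460nm/530nm emission ratio (excitation 405nm) after CCF4 loading for 2.5 hours at room temperature. Cells carried an AP-1-driven beta-lactamase reporter, were stimulated with EC50 EGF plus compound for 5 hours, and AC50 values came from titrations.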

[3] = NFAT Signaling Pathway (AID 444; active means well fitted curve in either direction with a large enough effect, not every such curve was filed as active;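 further: carbachol stimulus at about its EC50 of 1 µM final; on the % scale 0 is the no-effect control and ±100 the full control effect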); details: Jurkat NFAT-bla M1, carbachol, beta-lactamase ratio, 5 h; at 7.69 µM (top of the series) unless noted
How it was run: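 Read-out: CCF4 FRET ratio (460 nm/530 nm) after 1 h RT dye loading, used for %activity and AC50 from titration series. Cells: Jurkat NFAT-β-lactamase/M1 line, treated with compound plus 1 uM carbachol for 5 h, 37 °C.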

[4] = Stat Signaling Pathway (AID 446; active means well fitted curve in either direction with a large enough effect, not every such curve was filed as active;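 further: ME-180 cervical cancer cells given 40 pM IL-6 alongside compound; SIE-controlled beta-lactamase reporter measured as 460/530 nm FRET emission ratio; on the % scale 0 is the no-effect control and ±100 the full control effect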); details: ME-180 (cervical carcinoma) SIE beta-lactamase reporter, IL-6 stimulated, 5 h; at 7.69 µM (top of the series) unless noted
How it was run: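 Normalization used AC90 stimulation (300 pM IL-6) and AC90 inhibition (125 nM pan-JAK inhibitor at 40 pM IL-6). The underlying signal is SIE-driven beta-lactamase in ME-180 cells after 5 h IL-6 exposure with compound.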

[5] = molecular target: Glucocorticoid receptor (Homo sapiens) (UniProt P04150); assay: GR-GFP Redistribution (AID 450;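 active means compounds whose dose series gives a full or clear partial fitted curve of increased nuclear translocation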; further: potency means the concentration at half of the fitted maximal effect); details: U2OS GR-GFP nuclear translocation, laser cytometry, 2 h
[6] = molecular target: Glucocorticoid receptor (Homo sapiens) (UniProt P04150); assay: GR-EFC Redistribution (AID 451; calls by dose curve; further: potency means the concentration at half of the fitted maximal effect); details: CHO-K1 GR-EFC translocation, beta-gal luminescence, 2 h
How it was run: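 Translocation of GR-ED fusion to nuclear EA restores b-gal, read by luminescence after 1 h room-temperature detection. Engineered CHO-K1 biosensor cells, 1,000/well, exposed 2 h at 37 C to titrations up to 46 uM final.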

[7] = molecular target: Mitogen-activated protein kinase 10 (Mus musculus) (UniProt Q61831); assay: JNK3 AlphaScreen Assay (AID 530; active means well fitted curve in either direction with a large enough effect, not every such curve was filed as active;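 further: kinase came from lysate of stimulated human HepG2 cells; signal reports phosphorylation of biotinylated GST-cJun 1-79 at Ser73 with 10 µM ATP; on the % scale 0 is the no-effect control and ±100 the full control effect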); details: JNK3 lysate, c-Jun phosphorylation; series mostly up to 57.1 µM
How it was run: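 qHTS titrations with 15 min compound pre-incubation before adding ATP (10 uM final). Read-out: AlphaScreen of Ser73-phosphorylated biotin-GST-cJun using HepG2 lysate JNK3 activated by IL-1β and TNFα.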

[8] = molecular target: 3',5'-cyclic-AMP phosphodiesterase 4B (Homo sapiens) (UniProt Q07343); assay: qHTS Assay for Inhibitors of PDE-IV (AID 607; active means well fitted activation curve with a large enough effect in the main read-out, with a control signal flat, not every such curve was filed as active; further: % of control where 0% means no effect); details: HEK293 ACTOne CNG channel cells, membrane potential fluorescence; series mostly up to 22.9 µM
How it was run: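 HEK293 ACTOne cells with CNG channel (1000/well), endogenous PDE4; membrane potential dye, compounds up to 22.9 uM final. Fluorescence Ex 535/Em 590; RO 20-1724 (100 uM final) as reference.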

[9] = molecular target: Cytochrome P450 3A4 (Homo sapiens) (UniProt P08684); assay: qHTS Assay for Inhibitors and Substrates of Cytochrome P450 3A4 (AID 884); details: recombinant CYP3A4, Luciferin-PPXE luminescence; series mostly up to 57.1 µM; further: potency means the concentration at half of the fitted maximal effect; nearly all actives have a fitted effect of over 50% in size
How it was run: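 Luminescent readout of luciferin produced by CYP3A4 (20 nM) dealkylation of Luciferin-PPXE, 25 uM (its KM). NADPH-driven reaction ran 60 min at RT after 10 min compound preincubation; data scaled to 57 uM ketoconazole as 100% inhibition.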

[10] = molecular target: Cytochrome P450 3A4 (Homo sapiens) (UniProt P08684); assay: qHTS Assay for Activators of Cytochrome P450 3A4 (AID 885); details: recombinant CYP3A4, Luciferin-PPXE luminescence, 60 min; series mostly up to 57.1 µM; further: nearly all actives have a fitted effect of over 65% in size
How it was run: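 Human CYP3A4 dealkylates Luciferin-PPXE to luciferin, which luciferase detection converts to light. Substrate was at its KM (25uM), buffer 200mM KPO4, reaction 60 min at RT.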

[11] = qHTS Assay for Lipid Storage Modulators (AID 1519; calls by dose curve); details: Drosophila S3 cells, BODIPY lipid droplet/cell ratio, laser cytometry, cells loaded with oleic acid; for activity change, negative = inhibition: at 57.5 µM (top of the series)
How it was run: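 Cells seeded at 5,000 per well were treated with compounds over a concentration series and loaded with oleic acid (400 uM, as added). Lipid droplet fluorescence (488 nm excitation, 500-530 nm channel) was read by laser-scanning cytometry and normalized to 20 uM Triacsin C.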

[12] = molecular target: Dual specificity protein kinase CLK4 (Homo sapiens) (UniProt Q9HAZ1); assay: qHTS Assay for Inhibitors of CDC-like Kinase 4 (Kinase-Glo Assay) (AID 1770); details: recombinant Clk4, Kinase-Glo ATP depletion luminescence; series mostly up to 66.7 µM; further: nearly all actives have a fitted effect of over 65% in size; further: potency means the concentration at half of the fitted maximal effect
How it was run: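 Substrate mix (RS peptide 100 uM, ATP 1 uM) dispensed, compound pinned in, then Clk4 added to 25 nM final. Incubated 4.5 h at RT; Kinase-Glo reagent added, luminescence read after 5 min.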

[13] = molecular target: Dual specificity protein kinase CLK4 (Homo sapiens) (UniProt Q9HAZ1); assay: qHTS Assay for Inhibitors of CDC-like Kinase 4 (ADP-Glo Assay) (AID 1771); details: recombinant CLK4, ADP-Glo luminescence; series mostly up to 80 µM; further: nearly all actives have a fitted effect of over 70% in size; further: potency means the concentration at half of the fitted maximal effect
How it was run: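 ADP production was read by ADP-Glo luminescence after residual ATP depletion, following 1 h room-temperature reaction of 25 nM Clk4, 1 uM ATP and 100 uM RS peptide with MgCl2, EGTA, DTT and Triton X-100.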

[14] = molecular target: Dual specificity protein kinase CLK4 (Homo sapiens) (UniProt Q9HAZ1); assay: qHTS Assay for Inhibitors of CDC-like Kinase 4 (ADP-FP Assay) (AID 1795); details: Transcreener ADP fluorescence polarization; series mostly up to 50 µM; further: nearly all actives have a fitted effect of over 60% in size; further: potency means the concentration at half of the fitted maximal effect
How it was run: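 Clk4 6.25 nM; RS peptide 100 uM; ATP 1 uM; 25 mM Tris pH 7.5, 10 mM MgCl2; 1 h reaction. ADP detected via antibody/orange tracer FP displacement; TG003 positive control.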

[15] = molecular target: Ubiquitin carboxyl-terminal hydrolase 1 (Homo sapiens) (UniProt O94782); assay: Inhibitors of USP1/UAF1: Pilot qHTS (AID 504865); details: purified USP1/UAF1, Ub-rhodamine cleavage fluorescence; series mostly up to 54.9 µM;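 further: rhodamine fluorescence freed from ubiquitin-rhodamine substrate followed over time; top concentration of the series differs between compounds; on the % scale 0 is the no-effect control and ±100 the full control effect; nearly all actives have a fitted effect of over 35% in size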
How it was run: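 In 50mM HEPES pH 7.8 containing 0.5mM EDTA, 1mM TCEP, 0.1 mg/ml BSA and 0.01% Tween-20, 1nM USP1/UAF1 is exposed to compound for 15 min, then Ub-Rho (150nM final) is added and fluorescence is read over time.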

[16] = molecular target: Cytochrome P450 1A2 (Homo sapiens) (UniProt P05177); assay: p450-cyp1a2 (AID 410; calls by dose curve; further: potency means the concentration at half of the fitted maximal effect); details: recombinant CYP1A2, luciferin-ME demethylation, luminescence; series mostly up to 57 µM
How it was run: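 Luminescent demethylation readout: Luciferin-ME (100uM, equal to Km) turned over by 20nM CYP1A2 for 60 min at room temperature after NADPH regeneration addition, following 10 min compound preincubation. Normalization used 57 uM furafylline as full inhibition.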

[17] = molecular target: Cytochrome P450 2C19 (Homo sapiens) (UniProt P33261); assay: qHTS Assay for Inhibitors and Substrates of Cytochrome P450 2C19 (AID 899); details: recombinant CYP2C19, luciferin-H EGE luminescence; series mostly up to 57.1 µM; further: nearly all actives have a fitted effect of over 60% in size; further: potency means the concentration at half of the fitted maximal effect
How it was run: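 5nM enzyme + 10uM Luciferin-H EGE (=KM), 50mM KPO4; cpd pin-transferred, 10 min 37C; NADPH regen, 60 min 37C; stopped w/ luciferin detection reagent, 20 min; luminescence. Normalized to 57uM ketoconazole (AC100).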

[18] = measured here: cell count channel max response
[19] = measured here: lipid channel max response

Sequence of Cytochrome P450 3A4 (Homo sapiens) (P08684 whole entry, looked up): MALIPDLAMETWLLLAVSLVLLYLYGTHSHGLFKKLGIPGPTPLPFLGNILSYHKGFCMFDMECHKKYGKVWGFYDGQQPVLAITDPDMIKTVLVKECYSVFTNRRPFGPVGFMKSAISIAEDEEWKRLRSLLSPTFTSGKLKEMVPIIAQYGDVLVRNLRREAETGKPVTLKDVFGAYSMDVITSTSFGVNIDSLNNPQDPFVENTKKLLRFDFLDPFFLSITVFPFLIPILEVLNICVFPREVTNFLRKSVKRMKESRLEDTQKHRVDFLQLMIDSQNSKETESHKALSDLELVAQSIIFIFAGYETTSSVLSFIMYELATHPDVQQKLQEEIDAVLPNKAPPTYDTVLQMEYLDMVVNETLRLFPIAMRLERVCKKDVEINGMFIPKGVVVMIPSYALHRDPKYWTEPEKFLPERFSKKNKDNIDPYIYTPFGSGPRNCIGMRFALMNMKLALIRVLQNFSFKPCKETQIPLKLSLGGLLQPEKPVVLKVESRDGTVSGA
Sequence of Ubiquitin carboxyl-terminal hydrolase 1 (Homo sapiens) (O94782 whole entry, looked up): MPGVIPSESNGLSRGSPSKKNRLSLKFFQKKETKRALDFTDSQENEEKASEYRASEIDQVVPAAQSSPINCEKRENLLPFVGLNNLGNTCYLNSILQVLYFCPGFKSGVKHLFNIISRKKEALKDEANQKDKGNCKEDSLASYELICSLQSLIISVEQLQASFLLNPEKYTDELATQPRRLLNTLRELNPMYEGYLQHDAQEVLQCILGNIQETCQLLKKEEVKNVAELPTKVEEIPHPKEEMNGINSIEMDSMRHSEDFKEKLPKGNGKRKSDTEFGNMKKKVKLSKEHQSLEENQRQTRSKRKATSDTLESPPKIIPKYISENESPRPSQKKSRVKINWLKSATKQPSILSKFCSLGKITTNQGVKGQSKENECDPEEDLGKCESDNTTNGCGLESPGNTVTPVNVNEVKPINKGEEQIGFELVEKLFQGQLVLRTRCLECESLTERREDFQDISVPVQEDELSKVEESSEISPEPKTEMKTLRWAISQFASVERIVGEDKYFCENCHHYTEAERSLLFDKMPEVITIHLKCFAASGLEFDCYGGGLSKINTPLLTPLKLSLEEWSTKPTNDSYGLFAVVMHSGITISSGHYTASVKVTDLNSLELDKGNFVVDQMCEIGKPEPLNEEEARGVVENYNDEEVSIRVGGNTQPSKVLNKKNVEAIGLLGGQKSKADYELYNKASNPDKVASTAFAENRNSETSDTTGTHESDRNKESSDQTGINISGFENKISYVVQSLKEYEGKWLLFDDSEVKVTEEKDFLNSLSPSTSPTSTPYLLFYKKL
Sequence of Cytochrome P450 1A2 (Homo sapiens) (P05177 whole entry, looked up): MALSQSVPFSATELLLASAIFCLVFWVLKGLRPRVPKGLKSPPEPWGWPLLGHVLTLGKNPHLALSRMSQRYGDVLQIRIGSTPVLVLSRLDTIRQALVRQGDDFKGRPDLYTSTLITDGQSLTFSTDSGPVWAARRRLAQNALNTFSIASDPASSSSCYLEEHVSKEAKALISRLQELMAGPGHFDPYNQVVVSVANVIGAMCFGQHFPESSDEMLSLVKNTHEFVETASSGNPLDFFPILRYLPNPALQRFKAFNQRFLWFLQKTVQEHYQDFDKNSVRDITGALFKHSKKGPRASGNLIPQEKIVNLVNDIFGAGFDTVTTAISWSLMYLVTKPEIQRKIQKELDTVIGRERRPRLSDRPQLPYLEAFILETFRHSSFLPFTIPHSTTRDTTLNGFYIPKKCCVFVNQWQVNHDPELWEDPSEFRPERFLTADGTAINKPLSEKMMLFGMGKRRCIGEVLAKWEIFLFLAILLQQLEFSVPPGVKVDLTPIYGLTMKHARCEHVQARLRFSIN
Sequence of 3',5'-cyclic-AMP phosphodiesterase 4B (Homo sapiens) (Q07343 whole entry, looked up): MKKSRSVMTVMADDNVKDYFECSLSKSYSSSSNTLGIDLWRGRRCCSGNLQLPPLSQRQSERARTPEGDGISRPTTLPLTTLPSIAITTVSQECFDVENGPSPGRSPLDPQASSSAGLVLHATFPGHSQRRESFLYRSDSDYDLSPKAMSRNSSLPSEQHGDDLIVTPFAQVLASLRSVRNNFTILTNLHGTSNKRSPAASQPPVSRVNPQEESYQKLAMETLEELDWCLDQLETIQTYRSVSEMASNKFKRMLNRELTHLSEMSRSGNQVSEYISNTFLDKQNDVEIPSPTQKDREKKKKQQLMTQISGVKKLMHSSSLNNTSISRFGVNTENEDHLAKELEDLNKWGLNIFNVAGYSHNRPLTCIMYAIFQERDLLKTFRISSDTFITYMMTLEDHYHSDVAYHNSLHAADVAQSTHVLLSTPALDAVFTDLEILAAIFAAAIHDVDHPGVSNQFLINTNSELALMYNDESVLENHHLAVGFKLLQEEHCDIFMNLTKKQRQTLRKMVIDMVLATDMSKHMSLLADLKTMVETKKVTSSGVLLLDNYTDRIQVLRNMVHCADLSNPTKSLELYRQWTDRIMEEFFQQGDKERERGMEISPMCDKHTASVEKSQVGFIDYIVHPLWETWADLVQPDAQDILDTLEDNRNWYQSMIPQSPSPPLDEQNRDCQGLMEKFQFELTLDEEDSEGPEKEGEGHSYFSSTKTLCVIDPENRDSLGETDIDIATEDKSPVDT
Sequence of Glucocorticoid receptor (Homo sapiens) (P04150 whole entry, looked up, the tested form may be a part): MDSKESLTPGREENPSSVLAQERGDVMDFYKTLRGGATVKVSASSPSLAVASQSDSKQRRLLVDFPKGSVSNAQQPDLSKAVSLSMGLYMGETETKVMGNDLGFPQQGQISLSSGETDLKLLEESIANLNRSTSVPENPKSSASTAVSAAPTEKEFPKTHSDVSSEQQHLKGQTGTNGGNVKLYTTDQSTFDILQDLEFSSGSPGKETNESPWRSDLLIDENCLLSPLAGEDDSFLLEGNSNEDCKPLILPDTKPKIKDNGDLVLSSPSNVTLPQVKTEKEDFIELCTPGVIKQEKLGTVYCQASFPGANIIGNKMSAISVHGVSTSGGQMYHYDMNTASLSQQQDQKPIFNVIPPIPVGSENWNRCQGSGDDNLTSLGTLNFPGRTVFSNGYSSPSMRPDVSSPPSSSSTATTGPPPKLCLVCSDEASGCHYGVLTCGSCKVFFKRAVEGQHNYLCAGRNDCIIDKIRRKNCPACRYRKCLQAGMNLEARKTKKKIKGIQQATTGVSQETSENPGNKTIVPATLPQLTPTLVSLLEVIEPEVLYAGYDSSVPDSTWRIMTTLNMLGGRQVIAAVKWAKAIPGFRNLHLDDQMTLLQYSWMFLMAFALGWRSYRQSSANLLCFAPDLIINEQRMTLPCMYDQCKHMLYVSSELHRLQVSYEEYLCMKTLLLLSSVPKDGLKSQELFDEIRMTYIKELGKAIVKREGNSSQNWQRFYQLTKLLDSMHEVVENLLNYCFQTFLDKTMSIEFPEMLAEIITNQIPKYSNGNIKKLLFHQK
Sequence of Dual specificity protein kinase CLK4 (Homo sapiens) (Q9HAZ1 whole entry, looked up): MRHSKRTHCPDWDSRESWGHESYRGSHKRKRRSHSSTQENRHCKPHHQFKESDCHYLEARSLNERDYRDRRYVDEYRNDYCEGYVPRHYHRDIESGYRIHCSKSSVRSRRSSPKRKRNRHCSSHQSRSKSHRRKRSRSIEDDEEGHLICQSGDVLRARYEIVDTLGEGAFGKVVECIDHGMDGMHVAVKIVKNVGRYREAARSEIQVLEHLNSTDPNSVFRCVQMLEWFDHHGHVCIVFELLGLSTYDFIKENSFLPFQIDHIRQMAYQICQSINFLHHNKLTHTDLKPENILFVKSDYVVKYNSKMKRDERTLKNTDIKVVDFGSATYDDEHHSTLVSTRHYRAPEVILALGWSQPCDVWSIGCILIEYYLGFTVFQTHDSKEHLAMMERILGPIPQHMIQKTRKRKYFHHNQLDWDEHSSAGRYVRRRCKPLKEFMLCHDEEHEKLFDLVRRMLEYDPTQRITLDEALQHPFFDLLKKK
Sequence of Lysosomal acid glucosylceramidase (Homo sapiens) (P04062 whole entry, looked up): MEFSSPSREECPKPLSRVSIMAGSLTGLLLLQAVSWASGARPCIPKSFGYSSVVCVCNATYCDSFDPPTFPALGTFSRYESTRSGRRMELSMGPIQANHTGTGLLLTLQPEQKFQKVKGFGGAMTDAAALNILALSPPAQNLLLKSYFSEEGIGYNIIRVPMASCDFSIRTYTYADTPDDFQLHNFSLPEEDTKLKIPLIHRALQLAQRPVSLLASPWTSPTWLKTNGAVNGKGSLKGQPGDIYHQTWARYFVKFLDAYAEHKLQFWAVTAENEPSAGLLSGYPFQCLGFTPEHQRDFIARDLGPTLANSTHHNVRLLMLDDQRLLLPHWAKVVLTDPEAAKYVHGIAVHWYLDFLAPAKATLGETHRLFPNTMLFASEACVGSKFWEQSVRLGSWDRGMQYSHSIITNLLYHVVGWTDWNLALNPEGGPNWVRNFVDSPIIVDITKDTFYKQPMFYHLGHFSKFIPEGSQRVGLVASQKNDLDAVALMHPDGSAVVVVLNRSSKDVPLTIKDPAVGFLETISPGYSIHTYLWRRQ
Sequence of Cytochrome P450 2C19 (Homo sapiens) (P33261 whole entry, looked up): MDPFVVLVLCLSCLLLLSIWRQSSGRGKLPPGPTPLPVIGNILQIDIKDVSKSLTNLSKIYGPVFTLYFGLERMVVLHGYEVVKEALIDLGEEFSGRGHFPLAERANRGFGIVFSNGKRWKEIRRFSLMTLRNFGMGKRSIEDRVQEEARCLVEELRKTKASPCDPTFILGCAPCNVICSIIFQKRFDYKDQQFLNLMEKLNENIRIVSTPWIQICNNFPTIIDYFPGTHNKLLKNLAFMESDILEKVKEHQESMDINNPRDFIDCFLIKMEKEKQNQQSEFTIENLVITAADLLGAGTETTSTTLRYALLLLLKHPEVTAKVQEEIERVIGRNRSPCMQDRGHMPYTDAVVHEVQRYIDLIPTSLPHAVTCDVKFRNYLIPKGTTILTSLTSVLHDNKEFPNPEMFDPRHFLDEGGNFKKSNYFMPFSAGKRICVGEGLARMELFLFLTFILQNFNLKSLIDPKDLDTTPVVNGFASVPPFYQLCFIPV

Row | SMILES | Potency [1] | activity change, negative = inhibition [2] | activity change, negative = inhibition [3] | activity, negative = inhibition [4] | Potency [5] | Potency [6] | Potency [7] | Potency [8] | Potency [9] | Potency [10] | activity change, negative = inhibition [11] | max response [11, 18] [%] | max response [11, 19] [%] | Potency [12] | Potency [13] | Potency [14] | Potency [15] | Potency [16] | Potency [17]
1 | COc1ccccc1-c1cncnc1N1CCN(C)CC1 | > 11.4 µM (inactive) | 3.96% (inactive) | -14.4% (inactive) | 4.86% (inactive) | > 46 µM (inactive) | > 46 µM (inactive) | inactive | inactive | 2.51 µM (active) | inactive | 3.21% (inactive) | 28 | 29.7 | inactive | inactive | inactive | inactive | – | –
2 | COc1cccc(Nc2ncc3ncc(=O)n(C)c3n2)c1 | > 11.4 µM (inactive) | – | 0.44% (inactive) | -17.5% (inactive) | > 9.22 µM (inactive) | > 46 µM (inactive) | – | inactive | – | inactive | 4.86% (inactive) | 11.1 | 14.9 | 0.891 µM (active) | 1 µM (active) | 0.708 µM (active) | inactive | 1.58 µM (active) | inactive
3 | FC(F)(F)c1ccccc1-c1cncnc1NCCN1CCOCC1 | > 11.4 µM (inactive) | – | – | -11.6% (inactive) | > 46 µM (inactive) | > 46 µM (inactive) | inactive | inactive | 0.794 µM (active) | inactive | -3.84% (inactive) | 15.3 | 13.3 | inactive | inactive | inactive | inactive | 2.51 µM (active) | –
4 | Clc1ccccc1-c1nc(NC2CCNCC2)c2ccccc2n1 | > 11.4 µM (inactive) | -8.89% (inactive) | 7.15% (inactive) | 3.31% (inactive) | > 46 µM (inactive) | > 46 µM (inactive) | inactive | inactive | – | – | 1.68% (inactive) | 15.1 | 17.6 | 10 µM (active) | – | 12.6 µM (active) | inactive | 20 µM (active) | –
5 | COCCNc1ncnc2ccc(-c3ccccc3C(F)(F)F)cc12 | – | 15.6% (inactive) | 18.9% (inactive) | -11.6% (inactive) | – | – | inactive | – | – | inactive | -1.49% (inactive) | -4.06 | -5.73 | 25.1 µM (active) | – | – | inactive | 1.58 µM (active) | 6.31 µM (active)
6 | N#Cc1ccccc1-c1ccc2ncnc(NCc3cccs3)c2c1 | > 11.4 µM (inactive) | -0.438% (inactive) | 20.9% (inactive) | -2.46% (inactive) | > 46 µM (inactive) | > 46 µM (inactive) | inactive | inactive | – | – | 2.64% (inactive) | 0.851 | -0.129 | – | 3.16 µM (active) | – | inactive | – | –
